Reference: PubChem BioAssay AID624330 (Southern Research Specialized Biocontainment Screening …, 2012)
The whole screen tested about 340,000 compounds, of which about 2,100 (0.62%) were called active.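 Rule for the calls: active = first-screen hits whose inhibition reached a set limit at any dose in the follow-up dose series; inconclusive = inhibition above the set first-screen limit but never retested; inactive = the rest.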 The list is a sample of the results. Measured potencies and affinities stand elsewhere.

These compounds were tested against Rac GTPase-activating protein 1 (Homo sapiens) (UniProt Q9H0H5) (assay: MgcRacGAP GTPase-activating activity inhibitors, confirmation, biochemical, ADP Hunter fluorescence, primary and confirmatory (AID 624330;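 note: fluorescence reports GDP produced by GAP-driven GTP hydrolysis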)). Conditions: MgcRacGAP-stimulated Rac1 GTP hydrolysis, at 30 µM, active compounds read high, GST-tagged Rac1 F28L mutant substrate.
Sequence of Rac GTPase-activating protein 1 (Homo sapiens) (Q9H0H5 whole entry, looked up): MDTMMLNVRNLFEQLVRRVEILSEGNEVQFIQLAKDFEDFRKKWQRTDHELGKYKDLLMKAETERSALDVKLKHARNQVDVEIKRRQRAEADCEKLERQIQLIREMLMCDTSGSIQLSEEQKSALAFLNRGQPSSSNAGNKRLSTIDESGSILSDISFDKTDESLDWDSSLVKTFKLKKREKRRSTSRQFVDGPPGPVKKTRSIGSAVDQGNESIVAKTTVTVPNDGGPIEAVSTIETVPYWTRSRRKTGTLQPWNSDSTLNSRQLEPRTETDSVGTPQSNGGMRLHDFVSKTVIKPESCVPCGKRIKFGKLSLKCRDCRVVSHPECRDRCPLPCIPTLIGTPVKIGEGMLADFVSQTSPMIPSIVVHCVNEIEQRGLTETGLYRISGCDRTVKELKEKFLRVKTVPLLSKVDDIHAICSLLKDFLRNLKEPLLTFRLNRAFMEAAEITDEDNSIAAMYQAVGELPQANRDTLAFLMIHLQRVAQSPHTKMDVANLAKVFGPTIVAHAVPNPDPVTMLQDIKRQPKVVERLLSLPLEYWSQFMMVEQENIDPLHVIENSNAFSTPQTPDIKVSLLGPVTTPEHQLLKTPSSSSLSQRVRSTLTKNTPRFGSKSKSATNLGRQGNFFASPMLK

inhibition, inactive:
CN(C)c1ccc(/C=N/NC(=O)c2ccc3c(c2)OCO3)cc1 16.6%
Cc1c(F)cccc1NS(=O)(=O)c1ccc2c(c1)n(C)c(=O)c(=O)n2C -0.09%
Cc1c(CN2CCC(C(=O)Nc3cccc(-c4cccc(Cl)c4)c3)CC2)cnn1C 11.7%
Cn1c(SCc2ccccc2)nc2c1c(=O)[nH]c(=O)n2C -7.97%
C#CCNC(=O)C1=C[C@@H](C(C)(C)C)C[C@@H](OCc2ccc(CO)cc2)O1 7.54%
O=c1cc(-c2ccc(O)c(O)c2)oc2ccc3ccccc3c12 2.51%
COc1ccc(-c2cc(=O)c3c(O)cc(O)cc3o2)cc1 -5.2%
O=c1cc(-c2ccccc2)oc2cccc(O)c12 0.53%
O=c1cc(-c2ccc(O)cc2)oc2cc(O)cc(O)c12 14.4%
COc1cccc(/C=C/C(=O)OCC(=O)Nc2nnc(-c3ccccc3)o2)c1 4.25%
Cc1c(NC(=O)c2ccc(S(=O)(=O)Nc3ccccc3F)cc2)c(=O)n(-c2ccccc2)n1C 4.66%
Cc1c(C=O)c2ccccc2n1CC(=O)N1CCc2ccccc2C1 10.2%
O=C(CC(c1ccccc1)c1ccccc1O)NCc1ccco1 (stereo not drawn) 15.2%
O=C1c2ccccc2OCOc2ccccc21 2.81%
O=S1c2ccccc2Oc2ccccc21 -3.3%
CCCCn1c(CN2C(=O)c3ccccc3C2=O)nc2ccccc2c1=O 4.82%
CCOC(=O)C1CCCN(S(=O)(=O)c2ccc3ccccc3c2)C1 (stereo not drawn) 3.67%
CCOc1ccc(NC(=O)C(C)NC(=O)c2ccccc2Cl)cc1S(=O)(=O)N1CCCC1 (stereo not drawn) -0.23%
COC(=O)c1c(NC(=O)CSc2nccn2C)sc(C)c1C -3.2%
Cc1ccc(Cl)cc1NC(=O)CNCC(c1ccccc1)N(C)C (stereo not drawn) 30.3%
CCOC(=O)c1cc(NC(=O)CNCC(c2ccccc2)N(C)C)cc(C(=O)OCC)c1 (stereo not drawn) 16.1%
COc1ccc(CCNC(=O)Cc2ccccc2)cc1OC 10%
Cc1cc(NC(=O)CNCC(c2ccccc2)N(C)C)c([N+](=O)[O-])cc1C (stereo not drawn) 13.9%
COc1ccc(CCNC(=O)CSc2ccccc2)cc1OC -5.12%
COc1ccc(Cl)cc1NC(=O)CNCC(c1ccccc1)N(C)C (stereo not drawn) 21.9%
COc1ccc(C)cc1S(=O)(=O)N(C)CC(=O)N1CCC(C(N)=O)CC1 -7.33%
O=C(CSCC(=O)OCn1nnc2ccccc2c1=O)Nc1ccc(Cl)cc1 7.19%
CCc1nc(N2CCC3(CC2)OCCO3)c2nnn(Cc3ccccc3)c2n1 0%
CCCn1c(=NC(=O)CCS(=O)(=O)c2ccccc2)sc2cc(S(N)(=O)=O)ccc21 -5.12%
CCC(=O)N1CCC(c2ccc(OC)cc2)=N1 1.71%
CCC(=O)Nc1nnc(S(=O)(=O)N(CC)c2cc(C)cc(C)c2)s1 3.75%
Cc1ccn2c(NC3CCCC3)c(-c3ccsc3)nc2c1 13.1%
Cc1ccc2nc(-c3ccncc3)c(NC3CCCC3)n2c1 -17.4%
O=C(Nc1ccc(Cl)cc1)C1CCN(C(=O)c2cccs2)CC1 6.08%
Cc1ccc2occ(C(c3nnnn3Cc3ccccc3)N3CCOCC3)c(=O)c2c1 (stereo not drawn) 7.16%
O=C(NN=Cc1ccc(F)cc1)C1CC1 6.86%
C=C1CC(C(=O)N/N=C/c2ccccc2)C1 11.8%
O=C(NN=Cc1ccc(O)cc1)C(=O)NN=Cc1ccc(O)cc1 28.3%
O=[N+]([O-])c1ccc(C=NNC(=S)NN=Cc2ccc([N+](=O)[O-])cc2)cc1 -0.77%
O=C(Nc1cccc(NC(=O)c2ccco2)c1)c1ccc2c(c1)OCCO2 2.32%
O=C(Nc1ccc(NC(=O)c2ccc3c(c2)OCCO3)cc1)c1ccccc1 1.42%
O=C(NC1CCCCCC1)c1ccc[nH]c1=S 5.17%
COc1ccc(NC(=O)CSc2nnc3ccc(-c4cccnc4)nn23)c(OC)c1 -2.52%
COc1ccc(/C=N\N=C2/SC(CC(=O)O)C(=O)N2c2ccc(O)cc2)cc1OC (stereo not drawn) 2.46%
COc1ccc(/C=N\N=C2/SC(CC(=O)O)C(=O)N2c2ccc(O)cc2)cc1 (stereo not drawn) 3.73%
O=C1CS/C(=N/N=C/c2ccccc2)N1c1ccc(O)cc1 8.23%
COc1ccc(/C=N/N=C2\SCC(=O)N2c2c(C)n(C)n(-c3ccccc3)c2=O)cc1OC 5.82%
O=C(NCCC1=CCCCC1)C(=O)c1c[nH]c2ccccc12 1.95%
Cc1ccc(S(=O)(=O)[N-]c2nc3ccccc3nc2-[n+]2cc(C)cc(C)c2)cc1 9.42%
COc1ccccc1Oc1nnnn1-c1ccc(C(N)=O)cc1 2.99%
CCn1cc(/C=C(\NC(=O)c2ccccc2F)C(=O)N2CCN(C)CC2)c2ccccc21 19%
C[C@@H]1CN(S(=O)C(C)(C)C)[C@@H](CCO)/C1=C\CCO (stereo partly drawn) 8.46%
Cc1cc(NC(=O)c2ccccc2)no1 5.35%
Cc1ccc2c(Cl)c(C(=O)Nc3cc(C)on3)sc2c1 4.78%
Cc1ccc(S(=O)(=O)c2c(COC(=O)c3ccccc3Cl)c(-c3ccccc3)nn2C)cc1 4.7%
Cc1nc2ccc(NC(=O)CCS(=O)(=O)c3ccc(Cl)cc3)cc2s1 -5.04%
CC(C)CC1NC(=O)N(CC(=O)Nc2ccc3c(c2)CCC3)C1=O (stereo not drawn) 9.25%
O=C(NCCS(=O)(=O)c1ccc(Cl)cc1)c1ccc(F)cc1 2.29%
Cc1c(C(=O)Nc2ccc(S(=O)(=O)Nc3ncccn3)cc2)oc2ccc(F)cc12 -2.01%
O=C(O)C1CCN(Cc2cccnc2)CC1 2.37%
O=S1(=O)CCN(Cc2cccnc2)CC1 0.02%
CC1CCCCN1Cc1ccc(N)cc1 (stereo not drawn) 5.78%
CC1CCCCN1Cc1ccc(N(C)C)cc1 (stereo not drawn) 9.51%
